Test results from PubChem BioAssay (NCATS).
Results filed as inconclusive are left out. Active and inactive are the calls of the source. Unless noted, calls come from the whole dose curve; as a rule, active = well fitted curve in the direction sought with a large enough effect; inconclusive = small, poorly fitted or top-dose-only effect, or another doubt; inactive = no such curve, though single readings can be large; an effect the other way counts as inactive or inconclusive.

Legend:
[1] = qHTS for Inhibitors of Plasmodium falciparum (DD2) proliferation (AID 504314)
In short: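 Normalization used 0.29 uM artemisinin as full inhibition and DMSO as baseline. Parasitized erythrocytes were exposed to compounds for 72 h (37C, 5% CO2), then lysed with saponin/Triton buffer containing SYBR Green I.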

[2] = qHTS for Inhibitors of Plasmodium falciparum (GB4) proliferation (AID 504315)
In short: (§1)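 Parasite growth measured as SYBR Green DNA fluorescence (ex 485, em 535 nm) after overnight lysis following 72 h culture at 37 °C, 0.3% parasitemia, 2.5% hematocrit. Values normalized against DMSO and 0.29 uM artemisinin controls, with plate-stack correction.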

[3] = qHTS for Inhibitors of Plasmodium falciparum (HB3) proliferation (AID 504318)
In short: as §1

[4] = tested on: Zika virus NS2B-NS3 protease (linked construct); assay: Primary screen NINDS Rhodamine qHTS for Zika virus inhibitors (AID 1347160)
In short: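 Single-chain NS2B-NS3 protease, 25 nM, pH 8.0; compounds preincubated 15 min. Activity: Rhodamine110 release from 1.5 microM substrate over 15 min, room temperature, data fitted to 4-parameter Hill.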

[5] = OV-KATE Cancer Cell Toxicity qHTS against the NCATS CANVASS Library (AID 1347345)
In short: (§2)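 Step one: seed 1000 cells per well. Step two: incubate 4 h. Step three: add test compounds in 11 concentrations. Step four: culture 72 h, then add CellTiter-Glo and record luminescence after 15min.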

[6] = HPAF-II Cancer Cell Toxicity qHTS against the NCATS CANVASS Library (AID 1347346)
In short: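 Cytotoxicity read-out was CellTiter-Glo luminescence after 72 h at 37 degrees C exposure of HPAF-II cells (1000/well) to compounds in an 11-point titration.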

[7] = OV-SAHO Cancer Cell Toxicity qHTS against the NCATS CANVASS Library (AID 1347348)
In short: as §2

[8] = Panc-1005 Cancer Cell Toxicity qHTS against the NCATS CANVASS Library (AID 1347349)
In short: as §2

[9] = U-118MG Cancer Cell Toxicity qHTS against the NCATS CANVASS Library (AID 1347351)
In short: as §2

[10] = COV-362 Cancer Cell Toxicity qHTS against the NCATS CANVASS Library (AID 1347352)
In short: (§3)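 Toxicity was measured as CellTiter-Glo luminescence after 72 h exposure to an 11-point compound series. Compound was added to 1000 cells/well 4 h after seeding.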

[11] = UWB1.289-WTBRCA1 Cancer Cell Toxicity qHTS against the NCATS CANVASS Library (AID 1347354)
In short: as §3

[12] = HEK-293 Cancer Cell Toxicity qHTS against the NCATS CANVASS Library (AID 1347355)
In short: as §3

[13] = HPAF-II 24hr Apoptosis Induction qHTS against the NCATS CANVASS Library (AID 1347356)
In short: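 Caspase-Glo 3/7 luminescence, read after 15 min room-temperature development, measures apoptosis in HPAF-II cells treated 24 h at 37 degrees C with an 11-point concentration series; 500 cells/well; doxorubicin control.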

[14] = HPAF-II 12hr Apoptosis Induction qHTS against the NCATS CANVASS Library (AID 1347358)
In short: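 Caspase-3/7 activation by DEVD-substrate luminescence (Caspase-Glo 3/7, 15 min, room temperature) after a 12-hour compound exposure in 11 concentrations, of HPAF-II pancreatic cells seeded at 500/well in DMEM with 10% FBS.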

[15] = HEK293 24hr Apoptosis Induction qHTS against the NCATS CANVASS Library (AID 1347359)
In short: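 HEK293 cells, 500 per well, exposed to an 11-point compound series for 24 hours at 37 degrees C. Caspase 3/7 activity read by Caspase-Glo luminescence (DEVD substrate) after 15 min at room temperature.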

[16] = HPAF-II 18hr Apoptosis Induction qHTS against the NCATS CANVASS Library (AID 1347360)
In short: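 Caspase-Glo 3/7 luminescence (DEVD substrate) after 15 min RT; HPAF-II, 500 cells/well, 18 h compound exposure at 37 degrees C, qHTS series; doxorubicin control 0.1nM - 4uM.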

[17] = HEK293 12hr Apoptosis Induction qHTS against the NCATS CANVASS Library (AID 1347361)
In short: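 500 HEK293 cells/well; cpds pin-transferred, 11-pt conc series; 12 h, 37 degrees C/5% CO2; Caspase-Glo 3/7 added, 15 min RT dark; luminescence.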

[18] = tested on: NAD(P)H diaphorase (Clostridium kluyveri); assay: Diaphorse counterscreen qHTS: Assay Interference Panel against the NCATS CANVASS Library (AID 1347362)
In short: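 Clostridium kluyveri diaphorase in PBS + 0.01% Tween-20 preincubated 15 min with compounds. Resazurin and NADH then added for 5 min at room temperature in the dark; resorufin fluorescence read (ex 525, em 598).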

[19] = molecular target: Luciferin 4-monooxygenase (Photinus pyralis) (UniProt P08659); assay: Firefly luciferase counterscreen qHTS: Assay Interference Panel against the NCATS CANVASS Library (AID 1347363)
In short: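 Purified P. pyralis luciferase (0.04 ug/mL, 4x reagent) added to Tris-acetate buffer with 0.013 mM D-luciferin, 0.013 mM ATP and 13.3 mM Mg-acetate; compounds preincubated 15 min, then luminescence read after 5 min, RT.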

[20] = KB-8-5-11 Cancer Cell Toxicity qHTS against the NCATS CANVASS Library (AID 1347364)
In short: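 Viability read as CellTiter-Glo luminescence after 72 h at 37 °C, 5% CO2. 11-point compound series on 500 KB-8-5-11 cells/well in DMEM/10% FBS. Follow-up plating included 1 uM tariquidar in the medium.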

[21] = SDT Cancer Cell Toxicity qHTS against the NCATS CANVASS Library (AID 1347365)
In short: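 Cytotoxicity taken from CellTiterGlo ATP luminescence after 72 hr at 37C, 5% CO2. Canine glioma line SDT, 500 cells/well, treated at 11 concentrations; bortezomib dose series as control.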

[22] = KB-3-1 Cancer Cell Toxicity qHTS against the NCATS CANVASS Library (AID 1347366)
In short: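 500 KB-3-1 cells/well; compounds pin-transferred, 11-pnt series; 72 hr, 37C/5% CO2; CellTiter-Glo, 10 min RT; luminescence read-out.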

[23] = qHTS for ATAD5 Agonist screened against the NCATS CANVASS Library (AID 1347367)
In short: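 Luminescence read-out: ATAD5-driven luciferase in stably transfected HEK 293T cells, which rises post-transcriptionally with DNA damage. Cells were exposed 16hr at 37C to test compound; a CellTiter-Fluor fluorescence read (1hr) measured viability first.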

[24] = G06 Cancer Cell Toxicity qHTS against the NCATS CANVASS Library (AID 1347368)
In short: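 Viability measured by CellTiterGlo ATP luminescence after 72 hr at 37C, 5% CO2. Canine G06 glioma cells plated at 500/well. Compounds tested as 11-point qHTS titrations.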

[25] = MCF7 Cancer Cell Toxicity qHTS against the NCATS CANVASS Library (AID 1347369)
In short: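 Luminescent ATP signal (CellTiterGlo) served as the cytotoxicity read-out after MCF7 breast cancer cells had been incubated 72 hr at 37C with natural products in an 11-point titration.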

[26] = qHTS for ATAD5 Antagonist screened against the NCATS CANVASS Library (AID 1347370)
In short: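 Compounds (11-point) co-dosed with 10 µM 5-FUrd for 16 h at 37 °C onto HEK293T-ATAD5 luciferase reporter cells. Viability measured by CellTiter-Fluor fluorescence, then ATAD5 reporter signal by luminescence.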

[27] = J3T Cancer Cell Toxicity qHTS against the NCATS CANVASS Library (AID 1347371)
In short: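 Cytotoxicity read as CellTiterGlo ATP luminescence after 72 h incubation (37C, 5% CO2) of J3T canine glioma cells (500/well) with an 11-point compound series.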

[28] = molecular target: Nuclear receptor subfamily 1 group I member 3 (Homo sapiens) (UniProt Q14994); assay: qHTS for Constitutive Androstane Receptor (CAR) Antagonist screened against the NCATS CANVASS Library (AID 1347372)
In short: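 Luminescence readout (ONE-Glo, 30 min RT) of CYP2B6-2.2kb reporter in HepG2-hCAR cells after 24hr, 37C treatment with compound against 50 nM CITCO; CellTiter-Fluor viability read beforehand.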

[29] = qHTS for Hypoxia signaling pathway (HIF-1) agonists against the NCATS CANVASS Library (AID 1347375)
In short: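 Beta-lactamase reporter under HRE control in ME-180 cells; compounds (11-point qHTS series) added after 5 hrs plating, then 17 hrs at 37C. FRET substrate read after 2 hr; same-well CellTiter-Glo luminescence gave viability and normalization.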

[30] = 10-beta competent E. coli microbial cell viability qHTS against the NCATS CANVASS Library (AID 1347376)
In short: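 Read-out: BacTiter-Glo ATP luminescence, taken 20 min after reagent addition. Beforehand, 10-beta competent E. coli at 0.2 OD had been incubated overnight at 37C with compounds at 11 concentrations.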

[31] = DH5-alpha competent E. coli microbial cell viability qHTS against the NCATS CANVASS Library (AID 1347377); details: outcome: at 46.1 µM (top of the series)
In short: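 Bacterial viability as ATP-dependent luminescence (BacTiter-Glo), read after overnight 37 °C exposure of DH5-alpha competent E. coli to compounds in 11-point titration.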

[32] = qHTS for Inflammasome Signaling Inhibitors: IL-1-beta AlphaLISA screen against the NCATS CANVASS Library (AID 1347379)
In short: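 Secreted IL-1B from human THP-1 cells quantified by AlphaLISA 16 hr after compound addition (final up to 57.5 uM). A 1 hr compound pretreatment preceded inflammasome activation with 250 ng/mL LPS plus 1.25 mM ATP (final).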

[33] = Inflammasome Signaling qHTS Counterscreen: IL-1-beta AlphaLISA counterscreen against the NCATS CANVASS Library (AID 1347381)
In short: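 Purified IL-1-beta (4 pg/well) + compound, 11-pt conc. series; acceptor beads 6 ug/mL + biotin-Ab 0.6 nM final, 1 h RT; SA-donor 24 ug/ml final, 30 min dark RT; read ex 680/em 615.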

[34] = Cytotoxicity qHTS for assessment of Hepg2 cells membrane integrity screened against the NCATS CANVASS Library (AID 1347387)
In short: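 Membrane damage quantified as fluorescent LDH-release signal (ex 560, em 590 nm) in HepG2 cells treated 5 hr at 37C. qHTS format, 11 concentrations spanning 0.59 nM - 46 uM final, cells plated at 2000 per well the night before.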

[35] = qHTS assay for small molecule disruptors of mitochondrial membrane potential screened against the NCATS CANVASS Library (AID 1347389)
In short: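 Mitochondrial membrane potential in HepG2: 1 h compound treatment (11-point concentration series), 30 min m-MPI dye at 37C, then dual fluorescence of J-aggregates (ex 540/em 590) and monomers (ex 490/em 535); lower red/green ratio indicates depolarization.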

[36] = qHTS for inhibitors of Wild type Zika virus screened against the NCATS CANVASS Library (AID 1347396)
In short: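 Using ATP-based luminescence (CellTiter Glo), this screen scores rescue of Vero 766 cells from wild-type Zika killing at 72 h post-infection. Compounds are tested in a concentration series.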

[37] = Viability qHTS for inhibitors of the SERCaMP assay screened against the NCATS CANVASS Library (AID 1347400)
In short: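 CellTiter-Glo luminescence measured cytotoxicity after 48 h at 37C of compound treatment (11-point series). Cells were SH-SY5Y-GLuc SERCaMP MJH297 derivatives, seeded at 1000 per well 4 h beforehand.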

[38] = Redox Reaction Profiling qHTS: Assay Interference Panel against the NCATS CANVASS Library (AID 1347401)
In short: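 Fluorescence read-out (525 nm excitation, 598 nm emission) at time zero and after 15 min in the dark tracked resorufin formation. Mix: 5 uM resazurin, 200 uM DTT, HEPES pH 7.3 buffer with NaCl.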

[39] = qHTS for inhibitors of Rabies Virus screened against the NCATS CANVASS Library (AID 1347402; calls by dose curve)
[40] = qHTS for Inhibitors of Plasmodium falciparum (7G8) proliferation (AID 504316)
In short: as §1

Measured: Potency

Chain of Luciferin 4-monooxygenase (Photinus pyralis) (P08659 whole entry, looked up): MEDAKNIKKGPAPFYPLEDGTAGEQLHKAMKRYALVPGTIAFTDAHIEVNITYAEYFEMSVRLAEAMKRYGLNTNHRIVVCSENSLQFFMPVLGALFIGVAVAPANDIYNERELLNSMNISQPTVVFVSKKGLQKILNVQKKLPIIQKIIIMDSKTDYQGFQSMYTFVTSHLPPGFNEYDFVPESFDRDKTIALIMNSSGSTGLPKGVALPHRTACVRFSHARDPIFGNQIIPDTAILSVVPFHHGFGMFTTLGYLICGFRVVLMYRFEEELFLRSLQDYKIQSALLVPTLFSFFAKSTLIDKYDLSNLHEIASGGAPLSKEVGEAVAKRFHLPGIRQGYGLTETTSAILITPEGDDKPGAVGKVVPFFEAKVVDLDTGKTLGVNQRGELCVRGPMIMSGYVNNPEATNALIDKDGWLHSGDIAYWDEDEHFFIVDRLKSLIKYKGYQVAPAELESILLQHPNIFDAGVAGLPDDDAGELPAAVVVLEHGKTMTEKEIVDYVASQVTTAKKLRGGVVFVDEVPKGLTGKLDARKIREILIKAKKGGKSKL
Chain of Nuclear receptor subfamily 1 group I member 3 (Homo sapiens) (Q14994 whole entry, looked up): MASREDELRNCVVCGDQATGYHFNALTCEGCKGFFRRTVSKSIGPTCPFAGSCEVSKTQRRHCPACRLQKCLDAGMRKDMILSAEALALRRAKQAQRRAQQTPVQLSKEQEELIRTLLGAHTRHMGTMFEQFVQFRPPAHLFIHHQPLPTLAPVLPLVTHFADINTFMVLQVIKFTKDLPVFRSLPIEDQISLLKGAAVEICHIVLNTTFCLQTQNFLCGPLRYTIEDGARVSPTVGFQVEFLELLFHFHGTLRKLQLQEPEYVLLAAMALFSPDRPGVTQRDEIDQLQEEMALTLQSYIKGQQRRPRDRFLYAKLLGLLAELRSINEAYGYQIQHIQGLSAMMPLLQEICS

COC(=O)[C@@H]1[C@@H](c2ccccc2)[C@H]2C(=O)c3c(OC)cc(OC)cc3O[C@@]12c1ccc(OC)cc1
inactive: [1] | [2] | [3]

CC=C1CN(C=O)[C@H]2C[C@@H]1[C@@H](C(=O)OC)[C@@]13CCOC21Nc1ccccc13 (stereo partly specified)
active: [4] 44 µM
not listed: [1] | [2] | [3] | [40]
inactive: all other assays above

CO[C@@H]1c2ccccc2[C@H]2C(C(=O)O)c3c(n(C)c4ccccc34)[C@H]2[C@H]1C (stereo partly specified)
inactive: [1] | [2] | [40]

C=C1[C@@H]2CCN3C(=O)N[C@@H](c4ccccc4)[C@@]1(C(=O)OCC)C23 (stereo partly specified)
inactive: [1] | [2] | [40] | [3]
